Compound activity from PubChem BioAssay.
C diff HTS – blocks growth of Clostridium difficile | Clostridium difficile clinical isolate growth, OD600, 24 h; active compounds read low | actives 0.25% (n = 86,000) | growth activity, negative = inhibition, % at 16 µg/mL (by protocol) | AID 1259249;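 active = mean growth activity at or below -80% and every replicate also at or below -80%; inconclusive = mean at or below -80% but some replicate above -80%; inactive = mean growth activity above -80%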;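 also: 0% = DMSO wells and -100% = levofloxacin 16 µg/mL wells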
Pf Dd2 growth – inhibitors of Plasmodium falciparum Dd2 growth; activity change, % at 10 µM; P. falciparum Dd2 growth, SYBR Green, 72 h; active compounds read low; AID 1159554; actives 2.3% (n = 94,000); in the data active = activity change below about -80%; inconclusive = no clear call, values can overlap the other calls
T cruzi growth-1 – blocks T. cruzi growth in NIH3T3 culture | T. cruzi beta-gal in NIH3T3, GalScreen luminescence, 90 h | actives 5.9% (n = 77,000) | inhibition, % at 8.34 µM;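 active = mean inhibition above about 93%, with at least 55% of replicates each passing it, limit read from the data, passing the limit was not always enough; inconclusive = only one of those two conditions holds; inactive = neither condition holds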
T cruzi growth-2 – blocks T. cruzi growth in NIH3T3 host cells; shares compounds with T cruzi growth-1; T. cruzi beta-gal in NIH3T3, GalScreen luminescence, 90 h; inhibition, % at 8.35 µM; actives 72% (n = 5,600); AID 651739;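 active = mean replicate inhibition above about 95% and at least 55% of replicates individually reaching it, limit read from the data; inconclusive = only one of the two criteria is met; inactive = neither criterion is met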
T cruzi growth-3 – blocks T. cruzi growth in NIH3T3 host cells. shares compounds with T cruzi growth-1. T. cruzi beta-gal in NIH3T3, GalScreen luminescence, 90 h. inhibition, % at 2.09 µM. actives 21% (n = 5,600). AID 651740;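 active = mean inhibition above about 95%, with at least 55% of replicates also reaching it, limit read from the data; inconclusive = meets just one of the two conditions; inactive = meets neither condition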;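 also: plate controls were neutral control median for no effect and positive control median for full effect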
3T3 cytotox – cytotoxicity in mouse NIH/3T3 fibroblasts | shares compounds with T cruzi growth-1 | NIH/3T3 viability, CellTiter-Glo ATP luminescence, 90 h | cytotoxicity (signal decrease), % at 8.35 µM | actives 14% (n = 5,600);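 active = mean signal decrease across replicates above about 35% based on untreated-well scatter, with enough replicates individually passing, limit read from the data; inconclusive = no rule stated though some were filed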;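 also: 0% = median of neutral control wells and 100% = median of positive control wells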
3T3 cytotox 2 – NIH/3T3 (mouse) viability loss | inhibition, % at 24.9 µM | AID 651744 | shares compounds with T cruzi growth-1 | actives 56% (n = 5,600) | NIH/3T3 viability, CellTiter-Glo ATP luminescence, 90 h;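 active = mean loss of cell viability signal at or above a set limit, and enough replicates individually reaching it; inconclusive = meets only the mean limit or only the replicate share; inactive = meets neither condition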;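 also: 0% = median of neutral control wells and 100% = median of positive control wells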
* = called active by the depositor; ? = inconclusive; . = no result given. Only some compounds are listed: those with a hit (about 6.8% of all), similar ones and a draw of the others.

SMILES | C diff HTS | Pf Dd2 growth | T cruzi growth-1 | T cruzi growth-2 | T cruzi growth-3 | 3T3 cytotox | 3T3 cytotox 2
Cc1noc(C)c1NC(=O)N(C)C[C@H]1Oc2ccc(NS(C)(=O)=O)cc2CC(=O)N([C@@H](C)CO)C[C@H]1C | 5.7 | 25.1 | 23.6 | . | . | . | .
OC[C@H]1[C@H](c2ccc(C3=CCCC3)cc2)[C@H]2CN(CCC(F)(F)F)CCCCN21 | -3.5 | 29.9 | 73.6 | . | . | . | .
Cc1ccc(S(=O)(=O)N(C)C[C@@H]2Oc3ccc(NC(=O)CCCCCC(=O)Nc4ccccc4N)cc3C(=O)N([C@@H](C)CO)C[C@H]2C)cc1 | -2.7 | -60.5 | . | . | . | . | .
CN(C)CC(=O)N[C@H]1CC[C@@H](CC(=O)O)O[C@H]1CO | -4.0 | 3.8 | . | . | . | . | .
O=C(Nc1ccccc1)N1CCCCN2[C@H](CO)[C@H](c3ccc(C#CC4CC4)cc3)[C@@H]2C1 | -2.7 | -4.5 | 76.2 | . | . | . | .
C[C@@H]1CCCCO[C@@H](CN(C)C(=O)Cc2ccccc2)[C@@H](C)CN([C@H](C)CO)C(=O)c2cc(NS(=O)(=O)c3ccccc3)ccc2O1 | 4.3 | -50.5 | . | . | . | . | .
C[C@@H]1CN([C@H](C)CO)S(=O)(=O)c2ccc(C3=CCCC3)cc2O[C@@H]1CN(C)C(=O)Nc1ccc2c(c1)OCO2 | -1.1 | -19.7 | 76.3 | . | . | . | .
O=C(C[C@@H]1CC[C@@H]2NC[C@H](O)COC[C@H]2O1)NCc1ccc(Oc2ccccc2)cc1 | -5.1 | 16.5 | 50.6 | . | . | . | .
C/C=C/c1cnc2c(c1)C(=O)N([C@@H](C)CO)C[C@@H](C)[C@@H](CN(C)Cc1ccc3c(c1)OCO3)O2 | 3.0 | -1.1 | . | . | . | . | .
C[C@H]1CN([C@@H](C)CO)C(=O)c2cccc(NS(=O)(=O)c3ccc(Cl)cc3)c2O[C@@H]1CN(C)C(=O)Nc1ccccc1 | 13.0 | 21.9 | 19.0 | . | . | . | .
CO[C@@H]1CN(C)C(=O)c2cc(NC(C)=O)ccc2OC[C@@H](C)N(Cc2cc(F)ccc2F)C[C@@H]1C | . | -5.7 | -2.4 | . | . | . | .
Cc1ccc(S(=O)(=O)Nc2ccc3c(c2)C(=O)N([C@@H](C)CO)C[C@H](C)[C@@H](CN(C)Cc2ccc4c(c2)OCO4)OCCCC[C@H](C)O3)cc1 | 0.9 | -53.1 | 104.5* | 102.4* | 55.2 | 25.1 | 79.7*
COc1ccccc1S(=O)(=O)N[C@@H]1CC[C@@H](CC(=O)N2CCOCC2)O[C@H]1CO | 2.6 | 13.6 | -5.8 | . | . | . | .
COC(=O)C[C@@H]1CC[C@H]2[C@@H](COc3ccc(NC(=O)c4cscn4)cc3C(=O)N2C)O1 | 0.2 | -6.1 | 27.4 | . | . | . | .
COCC#Cc1ccc([C@@H]2[C@H]3CN(Cc4ccccc4F)CCCCN3[C@H]2CO)cc1 | 2.0 | -66.9 | 46.7 | . | . | . | .
O=C(Nc1cc(F)ccc1F)N1CCCCN2[C@@H](CO)[C@H](c3ccc(-c4cccnc4)cc3)[C@@H]2C1 | -0.5 | -12.1 | ? | 97.3* | 33.7 | 0.3 | 14.4
Cc1ccc(S(=O)(=O)Nc2ccc3c(c2)C(=O)N([C@H](C)CO)C[C@H](C)[C@@H](CN(C)Cc2ccc4c(c2)OCO4)OCCCC[C@@H](C)O3)cc1 | -3.5 | -35.0 | 37.1 | . | . | . | .
O=C(Nc1ccccc1)N[C@@H]1CC[C@@H](CCNS(=O)(=O)c2cccc(F)c2)O[C@@H]1CO | -7.1 | -7.9 | 29.9 | . | . | . | .
COc1ccc(NC(=O)N(C)C[C@@H]2Oc3ccc(NC(=O)Nc4cccc5ccccc45)cc3C(=O)N([C@H](C)CO)C[C@@H]2C)cc1 | -6.3 | -32.8 | -5.2 | . | . | . | .
C[C@@H]1CCCCO[C@H](CN(C)S(C)(=O)=O)[C@@H](C)CN([C@@H](C)CO)C(=O)c2cc(NC(=O)Nc3ccc(C(F)(F)F)cc3)ccc2O1 | -2.3 | -33.5 | 66.5 | . | . | . | .
Cc1ccccc1-c1ccc([C@H]2[C@H](CO)N3CCCCN(S(C)(=O)=O)C[C@@H]23)cc1 | -2.9 | 16.7 | 108.9* | 95.8* | 65.5 | 29.2 | 35.5*
CC(C)C#Cc1ccc([C@@H]2[C@@H](CO)N(C(=O)C3CCC3)[C@H]2C#N)cc1 | -8.6 | -7.7 | 100.5* | 99.6* | 69.0 | 2.1 | 31.4*
OC[C@@H]1Nc2ccc(-c3ccccc3)cc2[C@H]2[C@@H]1CCN2Cc1ccc(F)cc1 | -11.6 | -61.3 | 104.9* | 103.6* | 111.3* | 11.7 | 102.6*
CC(C)NC(=O)N(C)C[C@@H]1Oc2c(NC(=O)c3ccncc3)cccc2C(=O)N([C@H](C)CO)C[C@H]1C | -1.5 | 6.4 | . | . | . | . | .
O=C(Nc1cc(F)ccc1F)N1CCCCN2[C@H](CO)[C@@H](c3ccc(-c4cncnc4)cc3)[C@@H]2C1 | 6.8 | -14.4 | 112.0* | 11.6 | 4.6 | -12.8 | -5.6
SMILES | C diff HTS | Pf Dd2 growth | T cruzi growth-1 | T cruzi growth-2 | T cruzi growth-3 | 3T3 cytotox | 3T3 cytotox 2
C[C@H]1CN([C@@H](C)CO)C(=O)c2cccc(NC(=O)C3CC3)c2O[C@@H]1CN(C)Cc1ccc(Cl)c(Cl)c1 | 1.1 | -59.1 | 64.1 | . | . | . | .
C[C@@H](NC(=O)[C@H]1N[C@H]2c3ccc(C4=CCCCC4)c(=O)n3C[C@H]2[C@@H]1CO)c1ccccc1 | 3.7 | 3.0 | -4.5 | . | . | . | .
COc1ccc(S(=O)(=O)N(C)C[C@H]2Oc3ccc(NC(=O)Nc4ccccc4)cc3C(=O)N([C@@H](C)CO)C[C@H]2C)cc1 | -5.1 | 12.5 | 28.7 | . | . | . | .
C[C@@H]1CN([C@@H](C)CO)C(=O)c2cccc(NC(=O)C3CCOCC3)c2O[C@H]1CN(C)CC1CCCCC1 | 12.9 | -18.1 | 52.8 | . | . | . | .
COc1ccc(-c2ccc([C@H]3[C@@H](CO)N4CCCCN(C(=O)NC(C)C)C[C@H]34)cc2)cc1 | -2.2 | -16.2 | 104.2* | 110.4* | 76.6 | -10.5 | 85.4*
C[C@@H]1CN([C@@H](C)CO)C(=O)c2cc(NC(=O)Nc3ccc(C(F)(F)F)cc3)ccc2O[C@@H](C)CCCCO[C@@H]1CN(C)C(=O)CCCN(C)C | . | 12.7 | 17.4 | . | . | . | .
C[C@H]1CN([C@@H](C)CO)S(=O)(=O)c2ccc(-c3ccncc3)cc2O[C@@H]1CN(C)Cc1cncnc1 | 1.1 | 0.2 | 108.2* | 102.9* | 94.4 | -2.3 | 17.1
Cc1noc(C)c1NC(=O)N(C)C[C@@H]1Oc2ncc(C#CC3CCCCC3)cc2C(=O)N([C@@H](C)CO)C[C@@H]1C | -0.9 | 4.9 | . | . | . | . | .
O=C(Nc1ccccc1)N1CCCCN2[C@H](C1)[C@H](c1ccc(-c3ccncc3)cc1)[C@@H]2CO | 1.4 | 25.3 | 63.5 | . | . | . | .
O=C(Nc1cc(F)ccc1F)N1CCCCN2[C@H](CO)[C@H](c3ccc(-c4cncnc4)cc3)[C@H]2C1 | -7.1 | 9.1 | 112.1* | 107.2* | 25.3 | -3.4 | -16.0
CNC[C@@H]1Oc2ccc(NC(=O)Nc3cccc4ccccc34)cc2C(=O)N([C@H](C)CO)C[C@@H]1C | 0.0 | -7.7 | . | . | . | . | .
CCCC#Cc1ccc2c(c1)O[C@@H](CN(C)C(=O)C1CC1)[C@@H](C)CN([C@H](C)CO)S2(=O)=O | -1.1 | -30.1 | 62.9 | . | . | . | .
